Experimental findings from PubChem BioAssay are described below.

Molecules are shown by their SMILES. Calls of active or inactive are those of the source. Unless noted, no rule for the calls is given here.

A short description of experiment [1]: HepG2 liver cancer cell viability effects, profiling panel, resazurin fluorescence, 24 h, PK04 Diversity Set (AID 1172). Also: test concentration not given here. Particulars: higher = more signal. Background: The colour change of resazurin is a common sign of viable cells or microbes.
A short description of experiment [2]: basal S. cerevisiae growth modulation, no modifier, primary screen, OD600, strain BY4716, 24 h, basal condition (AID 1173). Particulars: OD600, 24 h, higher = more signal, called active from +8 up or from −8 down.
Experiment [3] is described as follows: MM1S myeloma cell viability, profiling panel, resazurin fluorescence, basal, 24 h, PK04 Diversity Set (AID 1174).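 Also: MM1S multiple myeloma cell line; test concentration not given here.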 Particulars: higher = more signal, called active from +8 up or from −8 down.
The target in experiment [4] is Dihydroorotate dehydrogenase (quinone), mitochondrial (Plasmodium falciparum (isolate 3D7)) (UniProt Q08210). In words: PfDHODH enzyme inhibitors, primary screen, biochemical, C-terminal His tag, absorbance 600 nm (AID 1175).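 Also: recombinant parasite enzyme with a five histidine tag at its C terminus; test concentration not given here.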 Particulars: DCIP absorbance 600 nm, higher = more signal, called active from +8 up or from −8 down.
Chain of Dihydroorotate dehydrogenase (quinone), mitochondrial (Plasmodium falciparum (isolate 3D7)) (Q08210 whole entry, looked up): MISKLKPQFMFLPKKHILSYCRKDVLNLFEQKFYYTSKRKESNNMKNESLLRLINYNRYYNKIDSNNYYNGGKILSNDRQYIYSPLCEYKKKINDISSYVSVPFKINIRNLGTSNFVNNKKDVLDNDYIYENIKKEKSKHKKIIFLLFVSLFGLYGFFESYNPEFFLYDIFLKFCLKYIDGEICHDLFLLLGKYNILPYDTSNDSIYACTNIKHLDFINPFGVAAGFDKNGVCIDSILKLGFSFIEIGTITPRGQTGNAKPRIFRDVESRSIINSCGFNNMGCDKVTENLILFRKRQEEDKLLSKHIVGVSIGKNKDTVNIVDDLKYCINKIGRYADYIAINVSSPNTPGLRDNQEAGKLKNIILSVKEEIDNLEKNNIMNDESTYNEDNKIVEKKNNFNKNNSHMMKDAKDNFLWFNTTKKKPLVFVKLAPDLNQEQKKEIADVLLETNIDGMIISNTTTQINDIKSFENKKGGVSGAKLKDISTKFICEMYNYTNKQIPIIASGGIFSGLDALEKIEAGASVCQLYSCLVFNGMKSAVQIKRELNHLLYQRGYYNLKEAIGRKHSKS
A short description of experiment [5]: P. aeruginosa biofilm formation inhibitors, primary screen, strain PAO1, LB-PBS medium, absorbance 600 nm (AID 1176). Also: test concentration not given here. Particulars: P. aeruginosa PAO1 growth/biofilm, A600, 12 h; higher = more signal.
The nature of experiment [6]: S. cerevisiae RM11-1a growth modifiers, primary screen, strain RM11-1a, OD600, basal, 24 h (AID 1177).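 Also: cultures grown under basal conditions with no added stressor; test concentration not given here.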 The note with it: OD600, 24 h, higher = more signal, called active from +8 up or from −8 down.
The nature of experiment [7]: E. coli acrAB mutant growth effects, primary screen, E. coli filamentation inducers, strain DRC39, OD650, 24 h (AID 1178).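 Also: growth measured as culture turbidity by optical density at 650 nm; test concentration not given here.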 The note with it: higher = more signal, called active from +8 up or from −8 down.
Experiment [8] in a line: E. coli acrAB mutant growth effects, primary screen, E. coli filamentation inducers, strain DRC39, OD650, 48 h (AID 1179).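 Also: screen aims at cell division blockers that make cells filament.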 Particulars: E. coli DRC39 delta-acrAB growth, higher = more signal, called active from +8 up or from −8 down.
A short description of experiment [9]: RPMI8226 myeloma cell viability, profiling panel, resazurin fluorescence, basal, 24 h, PK04 Diversity Set (AID 1180).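 Also: RPMI8826 multiple myeloma cell line at 5000 cells per well; test concentration not given here.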 The note with it: higher = more signal.
In experiment [10] the target is E3 ubiquitin-protein ligase XIAP (Homo sapiens) (UniProt P98170). Kind of experiment: XIAP binders, primary screen, biophysical, small-molecule microarray, fluorescence 635 nm (AID 1181).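 Also: score merges 667 nm emission and signal to noise over triplicate slides.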 The note with it: small-molecule microarray binding, higher = more signal.
Chain of E3 ubiquitin-protein ligase XIAP (Homo sapiens) (P98170 whole entry, looked up): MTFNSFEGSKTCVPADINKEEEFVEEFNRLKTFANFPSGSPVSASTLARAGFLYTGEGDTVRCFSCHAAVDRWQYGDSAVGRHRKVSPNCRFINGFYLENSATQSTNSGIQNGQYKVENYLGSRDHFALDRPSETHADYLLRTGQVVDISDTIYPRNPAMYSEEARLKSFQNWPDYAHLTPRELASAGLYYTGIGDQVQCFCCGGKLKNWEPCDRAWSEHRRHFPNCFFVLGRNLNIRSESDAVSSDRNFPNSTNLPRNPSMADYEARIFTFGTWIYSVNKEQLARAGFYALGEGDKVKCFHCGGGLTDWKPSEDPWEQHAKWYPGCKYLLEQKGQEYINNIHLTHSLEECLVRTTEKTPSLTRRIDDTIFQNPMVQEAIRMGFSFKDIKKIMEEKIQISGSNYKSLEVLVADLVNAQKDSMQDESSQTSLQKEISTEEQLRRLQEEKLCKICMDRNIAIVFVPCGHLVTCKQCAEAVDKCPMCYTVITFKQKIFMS

With `COc1ccc(C(O)C2C=CC3C(=O)N(C)C(=O)C3N2N(c2ccccc2)c2ccccc2)c2ccccc12` (stereo not given), the z-score was -1 in experiment [1]; 0.618 (inactive) in [2]; -1.57 (inactive) in [3]; 0.447 (inactive) in [5]; 0.588 (inactive) in experiment [6]; -0.546 (inactive) in experiment [7]. The z-score in experiment [8] is -0.225 (inactive); in [9], -1.14. Further, the composite z-score in experiment [4] is 0.231 (inactive); in [10], 0.239.
As for `O=C(CS)NCCCCCNC(=O)[C@H]1C[C@H]2C(=O)NCC(=O)N2[C@H]1c1cccc(OCCO)c1`, the z-score was 0.942 in [1]; -0.191 (inactive) in [2]; 1.49 (inactive) in experiment [3]; -0.764 (inactive) in [5]; -0.39 (inactive) in experiment [6]; 0.325 (inactive) in experiment [7]. Further, the values for the z-score in experiment [8] and in experiment [9] were 0.261 (inactive) and 1.28, respectively. Further, the results for the composite z-score in experiment [4] and in experiment [10] were 0.258 (inactive) and 0.0174, respectively.
Regarding `[N-]=[N+]=Nc1ccccc1C[C@@]1(C(=O)N2CCCCC2)N=C(c2ccc(OCCCO)cc2)O[C@@H]1c1ccccc1`, the z-score was 1.9 in experiment [1]; -2.84 (inactive) in [2]; -0.351 (inactive) in experiment [3]; 3.16 (inactive) in [5]; 0.076 (inactive) in experiment [6]; 1.38 (inactive) in [7]. For the same molecule, the values for the z-score in experiment [8] and in experiment [9] were 0.887 (inactive) and -0.0538, respectively. The composite z-score in [4] was 0.496 (inactive); in experiment [10], -0.236.
As to `COc1cc2c(cc1OC)CN(C(=O)[C@H]1[C@@H]3C(=O)O[C@@H](c4ccccc4)[C@@H](c4ccccc4)N3[C@@H](c3ccccc3OCCO)[C@]13C(=O)Nc1ccc(C#CCCO)cc13)CC2`, the z-score in experiment [1] is 0.51; in [2] it was 1.69 (inactive); in [3], -0.442 (inactive); in [5] it was 1.54 (inactive); in [6], 3.11 (inactive); in [7], -0.456 (inactive). For the same molecule, the z-score was -0.542 (inactive) in [8] and -0.0397 in experiment [9]. In addition, the composite z-score in experiment [4] was 0.749 (inactive); in [10], -0.152.
Regarding `COc1ccc(C(=O)Nc2cccc(CN3C(=O)[C@]4(O[C@H](CCn5cc(CCO)nn5)[C@@H]([Si](C)(C)c5ccc(OC)cc5)[C@@H]4C)c4ccccc43)c2)cc1`, the z-score in experiment [1] is -6.31; in [2] it was -7.34 (inactive); in [3], -9.11 (active); in experiment [5], 1.12 (inactive); in [6] it was 4 (inactive); in experiment [7], 0.216 (inactive). In addition, the z-score is -0.883 (inactive) in [8] and -6.19 in experiment [9]. Further, the composite z-score in experiment [4] was 2.2 (inactive); in experiment [10] it was -0.173.
For the molecule `C=C(C)[C@@H]1CC=C(C(O)C2C=CC3C(=O)NC(=O)C3N2Nc2ccc(Cl)cc2Cl)CC1` (stereo not given in full), the z-score in experiment [1] is -3.18; in [2], -5.07 (inactive); in [3], -2.94 (inactive); in experiment [5], 0.875 (inactive); in experiment [6] it was 1.11 (inactive); in experiment [7], -0.761 (inactive). Besides, the z-score is -1.29 (inactive) in experiment [8] and -2.54 in experiment [9]. Moreover, the composite z-score in [4] was 0.512 (inactive); in [10], -0.0655.
In the case of `COc1cc2c(cc1O)C(c1cccs1)N(Cc1cccc(OC(F)(F)F)c1)CC2` (stereo not given), the z-score was -0.688 in experiment [1]; -3.07 (inactive) in experiment [2]; -1.11 (inactive) in experiment [3]; -0.0623 (inactive) in experiment [5]; -0.728 (inactive) in experiment [6]; -0.0378 (inactive) in [7]. For the same molecule, the z-score in [8] is 1.14 (inactive); in experiment [9], -1.93. Besides, the composite z-score was -4.69 (inactive) in experiment [4] and 0.171 in experiment [10].
Regarding `O=C1NC(=O)C2C1C=CC(C(O)c1ccc(I)cc1)N2Nc1ccc(Cl)cc1Cl` (stereo not given), the z-score in experiment [1] is -1.99; in [2], -15.1 (active); in experiment [3] it was -0.177 (inactive); in [5] it was 2.06 (inactive); in experiment [6], -4.5 (inactive); in [7], 0.163 (inactive). In addition, the z-score in [8] is -0.186 (inactive); in [9] it was -0.137. Also, the results for the composite z-score in experiment [4] and in experiment [10] were -1.4 (inactive) and -0.108, respectively.
On to `O=C(CS)NCCCCCNC(=O)[C@@H]1C[C@@H]2C(=O)NCC(=O)N2[C@@H]1c1cccc(OCCO)c1`, for which the z-score in experiment [1] is -0.28; in experiment [2], -1.01 (inactive); in experiment [3], 0.648 (inactive); in [5] it was 0.752 (inactive); in experiment [6], -2.63 (inactive); in experiment [7], 1.95 (inactive). Also, the z-score in experiment [8] is 2.01 (inactive); in experiment [9], 0.847. Also, the composite z-score in experiment [4] was -0.61 (inactive); in [10] it was -0.103.
Take `C=C[C@H](C)[C@@H](OC(=O)Nc1ccc(SC)cc1)c1ccc(O)c2ccccc12`: the z-score was -0.752 in experiment [1]; -18.2 (active) in [2]; -3.78 (inactive) in experiment [3]; 0.908 (inactive) in [5]; -5.28 (inactive) in experiment [6]; -0.33 (inactive) in experiment [7]. Further, the values for the z-score in experiment [8] and in experiment [9] were -0.638 (inactive) and -3, respectively. Moreover, the composite z-score in experiment [4] was -1.84 (inactive); in experiment [10] it was -0.258.
